The values below come from PubChem BioAssay AID1259398 (Fisher Drug Discovery Resource Center, 2018).

Where “and” joins values, the source holds several entries; their conditions need not be identical. Equal values may be shown once. The campaign covered roughly 290,000 compounds. About 230 (0.079%) were called active. The sample holds actives, similar compounds and a random draw of the others, so the mix is not that of the screen. Rule as the data show it: active = inhibition above about 40%; inactive = the rest. Where a structure was tested more than once in an assay, its records may differ in their call.

The target of this assay is Cyclic GMP-AMP synthase (Homo sapiens) (UniProt Q8N884). The assay can be described thus: Primary biochemical luminescence assay for human cyclic GMP-AMP synthase inhibitors (AID 1259398).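 Also: 0% = vehicle reaction and 100% = reaction without DNA for no activity.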 To be noted: recombinant h-cGAS, ATP depletion, Kinase-Glo luminescence; at 12.5 µM; stronger effect = higher value.
Sequence of Cyclic GMP-AMP synthase (Homo sapiens) (Q8N884 whole entry, looked up): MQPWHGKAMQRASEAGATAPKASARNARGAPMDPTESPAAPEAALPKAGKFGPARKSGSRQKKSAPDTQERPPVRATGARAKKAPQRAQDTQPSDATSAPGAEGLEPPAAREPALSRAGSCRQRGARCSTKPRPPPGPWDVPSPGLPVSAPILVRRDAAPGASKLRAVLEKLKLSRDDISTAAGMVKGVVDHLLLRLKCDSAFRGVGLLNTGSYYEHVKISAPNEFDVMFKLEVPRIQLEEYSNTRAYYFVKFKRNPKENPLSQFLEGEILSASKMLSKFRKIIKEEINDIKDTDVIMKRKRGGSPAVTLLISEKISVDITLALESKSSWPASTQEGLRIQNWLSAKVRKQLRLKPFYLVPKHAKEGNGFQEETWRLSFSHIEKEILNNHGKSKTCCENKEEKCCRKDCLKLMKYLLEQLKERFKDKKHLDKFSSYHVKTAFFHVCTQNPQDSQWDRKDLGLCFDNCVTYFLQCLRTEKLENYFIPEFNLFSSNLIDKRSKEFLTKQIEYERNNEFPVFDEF
Consider `O=C(Nc1ccc(F)cc1)c1csc(CSc2nnc(Cc3ccccc3)n2-c2cccc(Cl)c2)n1`, for which the inhibition was 5.96% (inactive). As for `CC(C)C(=O)N1CCC1(C)C(=O)Nc1ccccn1` (configuration not stated), the inhibition was -6.44% (inactive). For `O=C(Nc1nnc(-c2ccc(Cl)cc2)s1)C1CCCN1S(=O)(=O)c1ccc(F)cc1` (configuration not stated), the inhibition was -2.72% (inactive).

For the molecule `NC(=O)COc1ccc(C(=O)N2CCCC2CCc2ccccc2)cc1` (configuration not stated), the inhibition is -3.77% (inactive).

In the case of `Cn1c(SCC(=O)N2CCN(c3ccccc3)CC2)nnc1C(F)(F)F`, the inhibition is -6.17% (inactive).

`COC[C@@H]1CCCN1C(=O)c1ccc(-n2nc(-c3cccc(Cl)c3)cc2N)cc1`: the inhibition is 2.07% (inactive). With `N#Cc1ccsc1NC(=O)c1cc(Cl)c2c(c1)OCO2` the figure was 0.691% (inactive). As to `CC(C)n1nccc1NC(=O)CN(C)S(=O)(=O)c1ccc(Cl)s1`, the inhibition is -6.6% (inactive).

In the case of `CC(C)CNC(=O)c1c(O)nc2sccn2c1=O`, the inhibition was -9.43% (inactive). With `Cc1nn(C)c(C)c1CN(C(=O)C1CC(=O)N(CC(C)C)C1)C1CC1` (configuration not stated), the inhibition is -3.8% (inactive). Regarding `O=C(NCCc1ccccc1)c1cc(NC(=O)C(c2ccccc2)c2ccccc2)ccc1N1CCCCC1`, the inhibition is -3.47% (inactive).

Take `CC(=O)c1[nH]c(C)c(C(=O)N2CCCCC2CCc2ccccn2)c1C` (configuration not stated): the inhibition was -5.8% (inactive). Take `O=C1NC(C(=O)N2Cc3cnc(-c4ccccc4)nc3C2)CO1` (configuration not stated): the inhibition is -0.988% (inactive).

Consider `CCCc1c(C(=O)NCc2cccnc2)cnn1-c1ccccc1C`, for which the inhibition was -8.73% (inactive). In the case of `O=C(CCC1CCN(C(=O)c2cccc(-n3cccn3)c2)CC1)Nc1ccccc1` it was -9.6% (inactive). For the molecule `OC(COCc1ccco1)CN(Cc1ccccc1)C1CC1` (configuration not stated), the inhibition was 1.45% (inactive). Turning to `COc1cc(CN(C)C(=O)c2cc(N3CCN(c4cccc(C(F)(F)F)c4)CC3)nc3ccccc23)cc(OC)c1OC`, the inhibition was -6.59% (inactive). With `O=C(Cc1csc(SCC(=O)c2ccccc2)n1)NCCC1=CCCCC1` the figure was 7.3% (inactive); with `Cc1sc2ncn(CC(=O)O)c(=O)c2c1C`, -2.86% (inactive); with `CC1c2ccsc2CCN1C(=O)Cc1csc(-c2ccsc2)n1` (configuration not stated), -10.7% (inactive). With `O=C(NC1CCC1)c1ccc(-c2cc(-c3cccc(C(F)(F)F)c3)n[nH]2)cc1` the figure was -8.56% (inactive); with `c1ccc(Cc2nn3c(Cn4cnc5ccccc54)nnc3s2)cc1`, -1.85% (inactive); with `CCC(CO)N(Cc1ccc(F)cc1)Cc1c(C)nn(C)c1Cl` (configuration not stated), -10.3% (inactive). In the case of `CCCCS(=O)(=O)N1CCCN(c2nc(CCC)nc3onc(-c4cccc(C(F)(F)F)c4)c23)CC1`, the inhibition is -3.14% (inactive).

On to `O=C1CN(C(=O)C2CCCC2)CC(O)CN1Cc1cccc(F)c1` (configuration not stated), for which the inhibition was 11.5% (inactive). In the case of `CS(=O)(=O)N1CCC(C(=O)NCc2cc(-c3ccc4c(c3)OCCO4)on2)CC1` it was -5.92% (inactive). As to `Cc1noc(C)c1S(=O)(=O)N1CCCC1c1ccccn1` (configuration not stated), the inhibition is -4.73% (inactive). With `Cc1cc(Nc2ccc3c(n2)C(=O)N(CC(=O)NCCCn2ccnc2)C3)n(C)n1`, the inhibition was -11.5% (inactive).

As for `Fc1cc(F)cc(-c2cncc(COc3ccc(F)cc3F)c2)c1`, the inhibition is 1.15% (inactive). Turning to `O=C(c1cnc(-c2ccncc2)nc1)N1CCOC(CCCc2ccccc2)C1` (configuration not stated), the inhibition was -8.45% (inactive). With `CCOC(=NCc1ccccc1)NC(=O)c1cccc(C(F)(F)F)c1` the figure was -4.46% (inactive); with `O=C1c2cccc3cccc(c23)C(=O)N1CCCCCc1n[nH]c(=S)o1`, -2.3% (inactive).

Turning to `Cc1cc(C)n(CC(=O)N2CC[C@@H]3CN(S(C)(=O)=O)[C@@H]3C2)n1`, the inhibition was 66.4% (active). With `O=[N+]([O-])c1cc(S(=O)(=O)C(F)(F)F)ccc1N1CCCC1` the figure was -6.28% (inactive); with `Clc1ccccc1Cn1ncc2c(N3CCN(CCOc4cccc5ccccc45)CC3)ncnc21`, -10.9% (inactive); with `C(=C\c1ccccc1)/CSc1nnc2c(n1)[nH]c1ccccc12`, -6.1% (inactive). Regarding `N#CCCN(CCC#N)Cn1c(=O)oc2cc(Br)ccc21`, the inhibition is -6.19% (inactive). Regarding `Nc1cc(-c2cccc(C(F)(F)F)c2)nn1-c1ccc(C(=O)NCc2ccc3c(c2)OCO3)cc1`, the inhibition was -5.72% (inactive). In the case of `COc1ccccc1OC1CN(Cc2cc(C)[nH]n2)C1` it was -4.73% (inactive). Take `O=C(c1cn[nH]c1-c1ccc(F)cc1)N1CCN(S(=O)(=O)c2ccccc2)CC1`: the inhibition is -8.02% (inactive). In the case of `Cc1ccc(CN(Cc2nc3cc(C)ccc3o2)C(=O)CC(C)C)cc1` it was -3.11% (inactive); in that of `CCOC(=O)C1CCCN(Cn2c(=O)c3ccccc3n3nc(C)cc23)C1` (configuration not stated), -0.416% (inactive).

With `CC(=O)Nc1ccccc1OS(=O)(=O)c1ccc(Br)cc1`, the inhibition was 0.158% (inactive) and 5.4% (inactive). `Cc1cc(C(=O)O)ccc1S(=O)(=O)N(C)c1cc(F)ccc1F`: the inhibition was -8.29% (inactive). In the case of `N#Cc1cccc(NC(=O)CN(Cc2ccco2)Cc2cccs2)c1`, the inhibition is -0.473% (inactive).

For `CCc1cnc2c(c1SCc1cccc(C(F)(F)F)c1)c(=O)n(C)c(=O)n2C`, the inhibition is -9.29% (inactive). In the case of `COc1cccc(C2Nc3ccccc3N=C3CC(C)(C)CC(=O)C32)c1OC` (configuration not stated), the inhibition is -3.94% (inactive). For the molecule `O=[N+]([O-])c1cc(S(=O)(=O)C(F)(F)F)ccc1Oc1ccc2oc3c(c2c1)CCCC3`, the inhibition is 50.2% (active). Turning to `Cn1cc(CN2CCN(c3ccc(Cl)cn3)CC2)c(-c2ccc3c(c2)OCCO3)n1`, the inhibition was -7.9% (inactive). On to `Cc1ccc(C)c(C(C)NC(=O)c2ccccc2-c2nn[nH]n2)c1` (configuration not stated), for which the inhibition was -2.34% (inactive). In the case of `Cc1ccc(S(=O)(=O)Oc2c(CO)cc(C)cc2CO)cc1` it was -8.05% (inactive); in that of `O=C(OCC(=O)N1CCCC1c1ccc(Cl)c(Cl)c1)C1CCOC1` (configuration not stated), -2.27% (inactive); in that of `COc1ccc(-c2nc3ccccc3c(=O)n2Cc2ccc(F)cc2)c(OC)c1OC`, -5.68% (inactive). With `CCn1nc(C(=O)O)c2c1CCC(N(C)CCn1ccnc1C)C2` (configuration not stated) the figure was -7.94% (inactive); with `CC(CN1CCOCC1)NC(=O)N1CCCc2cc(F)c(F)cc21` (configuration not stated), -4.63% (inactive). With `N#CC1C(=N)SC(=N)C(C#N)C1c1ccnc2ccccc12` (configuration not stated) the figure was -1.27% (inactive); with `CN1CCN(Cc2cc(F)ccc2-n2cccn2)CC1CCO` (configuration not stated), -8.61% (inactive). For the molecule `CCc1cnc(COc2ccc(OC3CCCCNC3=O)cc2)o1` (configuration not stated), the inhibition is -10.1% (inactive). In the case of `N#CC1C(=N)SC(=N)C(C#N)C1c1cccc(O)c1` (configuration not stated) it was 65.3% (active). With `Nc1ccc(NC(=S)NCc2ccco2)cc1[N+](=O)[O-]` the figure was -4.64% (inactive); with `O=c1c(O)c(Br)ccc2c(Br)c(O)c(O)c(O)c12`, 70.1% (active); with `Cc1cccc(S(=O)(=O)N2CCN(c3cc(-n4ccnc4)nc(C)n3)CC2)c1`, -1.12% (inactive). With `CC1CCCN(c2nn3c(C(=O)NCCN4CCCCCC4)cc(=O)nc3s2)C1` (configuration not stated) the figure was -1.82% (inactive); with `CCOc1cccc(-c2ccc(Nc3ccc(OC)cc3C)nc2)c1`, -0.0439% (inactive); with `NS(=O)(=O)c1ccc(CNc2ccc3ncc(-c4ccc(Oc5ccccc5)cc4)n3n2)cc1`, -8.75% (inactive).

For the molecule `O=C(NCc1n[nH]c(=S)n1C1CC1)c1noc2c1CCCC2`, the inhibition is -5.91% (inactive). With `CC(=O)N1CCN(C(=O)COC(=O)c2ccc3ccccc3c2O)CC1` the figure was -3.7% (inactive).

Turning to `COc1cc(C(=O)Nc2oc3ccccc3c(=O)c2-c2ccccc2)cc(OC)c1OC`, the inhibition is -4.49% (inactive).

For `Cc1c(C(=O)N2CCC(Cc3ccccc3)CC2)cnc2c(-c3cccc(C(F)(F)F)c3)cnn12`, the inhibition is -4.43% (inactive). On to `Cc1cc(C(=O)N2CCC(N(C)C)C2)ccc1NC(=O)c1ccco1` (configuration not stated), for which the inhibition was -11.4% (inactive).

Regarding `COc1cc(=O)n(-c2ccccc2C)nc1C(=O)NC(c1ccccc1)c1ccccc1`, the inhibition was -0.757% (inactive). With `CCC(C(=O)N(CC(=O)N1CC(=O)N(c2cccc(Cl)c2C)C1)Cc1ccco1)c1ccccc1` (configuration not stated) the figure was -7.01% (inactive). As to `Cc1ccc(Nc2nc(N3CCN(c4ccc(F)cc4)CC3)nc3nccnc23)c(C)c1`, the inhibition was -2.31% (inactive). In the case of `O=C(O)CSc1nnc(CCc2ccccc2)n1-c1cccnc1`, the inhibition was -3.94% (inactive). With `CN(CCCOc1ccccc1Cl)C(=O)C1(N)CC1` the figure was -6.84% (inactive); with `CCC1CSC(=Nc2ccc(Cl)cc2)N1C(=O)c1ccc(C)nc1` (configuration not stated), -0.466% (inactive); with `COc1cccc(CSc2nnc(CNC(=O)Nc3cc(C(F)(F)F)cc(C(F)(F)F)c3)n2-c2ccc(C)cc2)c1`, -18% (inactive). On to `COc1cc(C(=O)n2nc(C)c(Sc3ccccc3[N+](=O)[O-])c2C)cc(OC)c1OC`, for which the inhibition is -6.71% (inactive).

On to `COC(=O)c1c(C)[nH]c(C(=O)N2CCCC2c2ccc(OC)cc2)c1C` (configuration not stated), for which the inhibition is -3.09% (inactive). As for `O=C(CSc1nc(=O)n(CCCN2CCOCC2)c2c1CCC2)N1CCc2ccccc21`, the inhibition is -6% (inactive). Take `COCCNC(=O)c1ccc(CSc2nnc(Cc3ccccc3)n2-c2ccc(OC)cc2)cc1`: the inhibition is 5.06% (inactive).

Consider `CC(=O)CC1C(CC(=O)O)C1(C)C` (configuration not stated), for which the inhibition is -5.25% (inactive). In the case of `Cc1cc(C)n(CC2CCN(C(=O)C3CCN(S(C)(=O)=O)CC3)CC2)n1`, the inhibition is -9.09% (inactive).

Consider `COc1cc(S(=O)(=O)Nc2c(F)cccc2F)cc(C(=O)O)c1OC`, for which the inhibition was 9.01% (inactive).

Take `Cc1n[nH]c(=O)c2c(NC(=O)CSc3nnc(C)n3C3CC3)oc(C)c12`: the inhibition is -6.69% (inactive). Take `COCC(=O)Nc1ccccc1C(=O)N1CC(C)CC(C)C1` (configuration not stated): the inhibition is -11.9% (inactive). In the case of `Oc1c(Cl)cc(Cl)c(Cl)c1Cc1c(O)c(Cl)cc(Cl)c1Cl` it was 84.9% (active) and 0.133% (inactive).
